Laboratory results: the supplement of paper PMC10849652
Targets with a hit are over-represented here; the source holds about 8,800 in all. About 0.5% of all pairs of compound and target were hits.

How the values were obtained:
Assay in all cases: log2 fold change, soluble protein after heating vs DMSO (PISA); higher = thermal stabilisation; K562 lysate, 10 uM; active = over 0.2 and 3.5 SD of the protein, either way, in both replicates (recomputed)
nilotinib = compound: Cc1cn(-c2cc(NC(=O)c3ccc(C)c(Nc4nccc(-c5cccnc5)n4)c3)cc(C(F)(F)F)c2)cn1 [nilotinib]
How it was run: (§1)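 Soluble protein was defined as the supernatant remaining after 21,000xg for 90 min, following pooling of heated aliquots and adjustment to 0.5% NP-40 at 4°C. Before that, crude K562 extract at 1 mg/mL protein in PBS pH 7.4 with 1 mM MgCl2 was treated with 10 μM compound for 30 min and heated for 3 min across 48°C-58°C. Quantification used TMTpro 16plex LC-MS/MS with channel sums equalised, and values are log-two fold changes in thermal stability relative to solvent controls from duplicates.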

[1] = compound: Cc1nc(Nc2n[nH]c3c2CN(C(=O)N[C@H](CN(C)C)c2ccccc2)C3(C)C)c2sccc2n1
How it was run: as §1

dasatinib = compound: Cc1nc(Nc2ncc(C(=O)Nc3c(C)cccc3Cl)s2)cc(N2CCN(CCO)CC2)n1 [dasatinib]
How it was run: as §1

[2] = compound: Cc1ncc(-c2ccnc(Nc3ccc(S(C)(=O)=O)cc3)n2)n1C(C)C
How it was run: as §1

[3] = compound: Cn1cc(-c2ccc3c(c2)CCN3C(=O)Cc2cccc(C(F)(F)F)c2)c2c(N)ncnc21
How it was run: as §1

quisinostat = compound: Cn1cc(CNCC2CCN(c3ncc(C(=O)NO)cn3)CC2)c2ccccc21 [quisinostat]
How it was run: as §1

tipifarnib = compound: Cn1cncc1[C@@](N)(c1ccc(Cl)cc1)c1ccc2c(c1)c(-c1cccc(Cl)c1)cc(=O)n2C [tipifarnib]
How it was run: as §1

[4] = compound: NC(=O)Nc1cc(-c2cccc(F)c2)sc1C(=O)N[C@H]1CCCNC1
How it was run: as §1

[5] = compound: NC(=O)c1cnc(N[C@@H]2CCCC[C@@H]2N)nc1Nc1cccc(-n2nccn2)c1
How it was run: as §1

[6] = compound: NC1(c2ccc(-c3nc4ccn5c(=O)[nH]nc5c4cc3-c3ccccc3)cc2)CCC1
How it was run: as §1

Measured: log2 fold change

POLR2G (UniProt P62487)
inactive: nilotinib 0.01 | [1] -0.02 | dasatinib -0.024 | [2] 0.007 | [3] 0 | quisinostat 0.01 | tipifarnib 0.007 | [4] 0.001 | [5] 0.011 | [6] -0.016

PRIM2 (UniProt P49643)
inactive: nilotinib 0.052 | [1] 0.007 | dasatinib -0.038 | [2] -0.012 | [3] 0.02 | quisinostat -0.027 | tipifarnib -0.037 | [4] 0.018 | [5] -0.001 | [6] -0.021

PCBP2 (UniProt H3BRU6)
inactive: nilotinib 0.066 | [1] 0.04 | dasatinib 0.079 | [2] 0.027 | [3] -0.082 | quisinostat -0.119 | tipifarnib -0.095 | [4] 0.042 | [5] -0.023 | [6] 0.084

PREP (UniProt P48147)
inactive: nilotinib 0 | [1] -0.014 | dasatinib -0.026 | [2] -0.002 | [3] 0.007 | quisinostat 0.008 | tipifarnib 0.023 | [4] 0.011 | [5] 0.006 | [6] -0.005

PLXNB2 (UniProt O15031)
inactive: nilotinib -0.052 | [1] 0.019 | dasatinib -0.036 | [2] 0.013 | [3] 0.003 | quisinostat 0.016 | tipifarnib -0.017 | [4] 0.042 | [5] -0.024 | [6] -0.006

PLXND1 (UniProt Q9Y4D7)
inactive: nilotinib -0.006 | [1] 0.043 | dasatinib -0.045 | [2] 0.092 | [3] 0.013 | quisinostat -0.093 | tipifarnib 0.014 | [4] -0.047 | [6] 0.094

PEF1 (UniProt Q9UBV8)
UniProt Q9UBV8, sequence (Q9UBV8 whole entry, looked up): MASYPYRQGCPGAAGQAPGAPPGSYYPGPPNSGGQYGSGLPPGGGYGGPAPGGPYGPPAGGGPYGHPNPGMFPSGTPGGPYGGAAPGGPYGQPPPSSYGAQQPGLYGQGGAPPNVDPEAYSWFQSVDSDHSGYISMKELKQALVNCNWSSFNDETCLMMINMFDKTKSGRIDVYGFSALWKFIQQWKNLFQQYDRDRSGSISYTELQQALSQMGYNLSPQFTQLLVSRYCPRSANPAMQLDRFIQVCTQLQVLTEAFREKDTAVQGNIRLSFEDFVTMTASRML
inactive: nilotinib 0.026 | [1] 0.013 | dasatinib 0.012 | [2] -0.015 | [3] -0.004 | quisinostat 0.08 | tipifarnib 0.028 | [4] -0.018 | [5] 0.005 | [6] 0.011

PTPN23 (UniProt Q9H3S7)
inactive: nilotinib -0.003 | [1] -0.029 | dasatinib -0.034 | [2] -0.002 | [3] 0.01 | quisinostat 0.002 | tipifarnib 0 | [4] 0.024 | [5] 0.025 | [6] 0.005

PDCD4 (UniProt Q53EL6)
inactive: nilotinib 0.028 | [1] 0.019 | dasatinib -0.026 | [2] 0.035 | [3] 0.005 | quisinostat -0.044 | tipifarnib -0.008 | [4] -0.01 | [5] 0.009 | [6] -0.013

PWP2 (UniProt Q15269)
inactive: nilotinib 0.016 | [1] -0.006 | dasatinib -0.033 | [2] -0.032 | [3] -0.023 | quisinostat -0.056 | tipifarnib 0.004 | [4] 0.036 | [5] -0.022 | [6] 0.011

PTGR2 (UniProt Q8N8N7)
UniProt Q8N8N7, sequence (Q8N8N7 whole entry, looked up): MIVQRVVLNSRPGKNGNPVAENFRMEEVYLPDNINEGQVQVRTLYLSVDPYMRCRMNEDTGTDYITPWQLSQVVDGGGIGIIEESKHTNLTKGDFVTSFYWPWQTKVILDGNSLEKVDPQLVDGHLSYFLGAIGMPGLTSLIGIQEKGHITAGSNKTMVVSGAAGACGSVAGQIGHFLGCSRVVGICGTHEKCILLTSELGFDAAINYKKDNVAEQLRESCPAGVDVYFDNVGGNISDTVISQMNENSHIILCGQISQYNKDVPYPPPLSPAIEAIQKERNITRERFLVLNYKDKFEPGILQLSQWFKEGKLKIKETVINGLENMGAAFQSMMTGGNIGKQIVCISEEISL
inactive: nilotinib 0.024 | [1] -0.044 | dasatinib 0.012 | [2] 0.025 | [3] 0.024 | quisinostat -0.008 | tipifarnib 0.034 | [4] -0.011 | [5] -0.002 | [6] 0.011

PIAS2 (UniProt O75928)
inactive: nilotinib -0.019 | [1] -0.005 | dasatinib -0.097 | [2] 0.068 | [3] -0.026 | quisinostat 0.061 | tipifarnib -0.086 | [4] 0.004 | [6] 0.025

PRKCSH (UniProt K7ELL7)
inactive: nilotinib -0.013 | [1] -0.163 | dasatinib 0.014 | [2] 0.125 | [3] -0.015 | quisinostat 0.04 | tipifarnib 0.024 | [4] 0.024 | [5] -0.032 | [6] -0.031

PKP3 isoform 2 (UniProt Q9Y446)
inactive: nilotinib -0.034 | [1] -0.021 | dasatinib 0 | [2] -0.039 | [3] -0.001 | quisinostat -0.012 | tipifarnib 0.007 | [4] -0.051 | [5] -0.021 | [6] 0.02

PDXDC1 (UniProt Q6P996)
UniProt Q6P996, sequence (Q6P996 whole entry, looked up): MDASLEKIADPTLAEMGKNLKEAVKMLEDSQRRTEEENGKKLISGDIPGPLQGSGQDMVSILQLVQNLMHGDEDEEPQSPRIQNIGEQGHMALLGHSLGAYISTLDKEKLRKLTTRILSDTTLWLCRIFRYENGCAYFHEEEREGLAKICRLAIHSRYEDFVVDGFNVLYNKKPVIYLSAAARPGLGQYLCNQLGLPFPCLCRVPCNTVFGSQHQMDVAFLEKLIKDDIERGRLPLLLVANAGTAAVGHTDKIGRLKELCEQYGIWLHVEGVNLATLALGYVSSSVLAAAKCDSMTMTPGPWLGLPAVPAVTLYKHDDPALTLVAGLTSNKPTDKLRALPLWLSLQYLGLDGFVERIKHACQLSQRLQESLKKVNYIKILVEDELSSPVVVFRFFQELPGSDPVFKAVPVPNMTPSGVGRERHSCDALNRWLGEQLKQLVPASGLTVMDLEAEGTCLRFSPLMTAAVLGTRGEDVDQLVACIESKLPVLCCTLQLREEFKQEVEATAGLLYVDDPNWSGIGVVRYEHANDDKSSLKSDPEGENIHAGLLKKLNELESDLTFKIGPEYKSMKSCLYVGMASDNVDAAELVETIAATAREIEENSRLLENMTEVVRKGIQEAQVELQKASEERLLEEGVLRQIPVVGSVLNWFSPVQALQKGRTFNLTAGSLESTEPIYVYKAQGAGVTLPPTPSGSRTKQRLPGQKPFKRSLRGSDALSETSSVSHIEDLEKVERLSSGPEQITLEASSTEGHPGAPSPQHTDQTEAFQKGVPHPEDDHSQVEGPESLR
inactive: nilotinib 0.058 | [1] 0.064 | dasatinib -0.098 | [2] -0.024 | [3] 0.022 | quisinostat -0.035 | tipifarnib -0.074 | [4] 0.019 | [5] 0.042 | [6] 0.012

PEX2 (UniProt P28328)
UniProt P28328, sequence (P28328 whole entry, looked up): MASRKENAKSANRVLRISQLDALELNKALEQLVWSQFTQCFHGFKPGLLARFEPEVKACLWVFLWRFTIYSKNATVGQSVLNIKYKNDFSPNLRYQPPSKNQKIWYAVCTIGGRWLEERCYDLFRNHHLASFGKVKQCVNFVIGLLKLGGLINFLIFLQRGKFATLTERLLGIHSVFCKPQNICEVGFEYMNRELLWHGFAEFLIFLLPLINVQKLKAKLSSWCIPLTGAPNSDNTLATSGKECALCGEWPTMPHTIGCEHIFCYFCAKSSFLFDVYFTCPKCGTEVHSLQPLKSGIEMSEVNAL
inactive: nilotinib 0.059 | [1] -0.158 | dasatinib -0.078 | [2] -0.041 | [3] 0.039 | quisinostat 0.054 | tipifarnib 0.048 | [4] 0.143 | [5] 0.116 | [6] -0.106

PDE2A (UniProt O00408)
inactive: nilotinib 0.021 | [1] -0.033 | dasatinib 0.042 | [2] -0.008 | [3] 0.035 | quisinostat 0.026 | tipifarnib 0.042 | [4] 0.006 | [5] 0.08 | [6] -0.184

PDF (UniProt Q9HBH1)
UniProt Q9HBH1, sequence (Q9HBH1 whole entry, looked up): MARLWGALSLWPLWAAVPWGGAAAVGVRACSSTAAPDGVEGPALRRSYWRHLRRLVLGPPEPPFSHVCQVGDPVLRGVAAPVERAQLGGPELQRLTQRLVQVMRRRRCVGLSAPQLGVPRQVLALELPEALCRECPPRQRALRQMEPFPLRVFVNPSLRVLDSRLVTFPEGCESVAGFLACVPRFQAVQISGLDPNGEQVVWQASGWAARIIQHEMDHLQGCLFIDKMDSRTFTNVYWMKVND
inactive: nilotinib 0.014 | [1] 0.002 | dasatinib -0.037 | [2] 0.02 | [3] 0.067 | quisinostat -0.064 | tipifarnib -0.012 | [4] 0.022 | [5] -0.034 | [6] 0.056

PRKAR2A (UniProt P13861)
UniProt P13861, sequence (P13861 whole entry, looked up): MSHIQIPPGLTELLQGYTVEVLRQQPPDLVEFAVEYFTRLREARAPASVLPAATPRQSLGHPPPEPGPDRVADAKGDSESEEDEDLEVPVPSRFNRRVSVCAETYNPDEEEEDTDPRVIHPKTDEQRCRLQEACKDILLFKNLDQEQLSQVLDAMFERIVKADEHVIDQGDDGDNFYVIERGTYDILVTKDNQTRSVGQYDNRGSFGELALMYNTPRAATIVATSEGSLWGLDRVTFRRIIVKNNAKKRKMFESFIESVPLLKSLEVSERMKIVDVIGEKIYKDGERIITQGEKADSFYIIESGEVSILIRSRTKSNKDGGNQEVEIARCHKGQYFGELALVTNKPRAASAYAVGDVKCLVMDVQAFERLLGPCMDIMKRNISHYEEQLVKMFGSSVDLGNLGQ
inactive: nilotinib -0.036 | [1] -0.051 | dasatinib -0.065 | [2] -0.016 | [3] 0.017 | quisinostat 0.02 | tipifarnib 0.025 | [4] -0.198 | [5] -0.037 | [6] -0.011

POGK (UniProt Q9P215)
inactive: nilotinib -0.04 | [1] 0.005 | dasatinib -0.068 | [2] -0.001 | [3] -0.023 | quisinostat -0.086 | tipifarnib 0.007 | [4] 0.108 | [5] 0.008 | [6] -0.006

PPP2R5C isoform 5 (UniProt Q13362)
UniProt Q13362, sequence (Q13362 whole entry, looked up): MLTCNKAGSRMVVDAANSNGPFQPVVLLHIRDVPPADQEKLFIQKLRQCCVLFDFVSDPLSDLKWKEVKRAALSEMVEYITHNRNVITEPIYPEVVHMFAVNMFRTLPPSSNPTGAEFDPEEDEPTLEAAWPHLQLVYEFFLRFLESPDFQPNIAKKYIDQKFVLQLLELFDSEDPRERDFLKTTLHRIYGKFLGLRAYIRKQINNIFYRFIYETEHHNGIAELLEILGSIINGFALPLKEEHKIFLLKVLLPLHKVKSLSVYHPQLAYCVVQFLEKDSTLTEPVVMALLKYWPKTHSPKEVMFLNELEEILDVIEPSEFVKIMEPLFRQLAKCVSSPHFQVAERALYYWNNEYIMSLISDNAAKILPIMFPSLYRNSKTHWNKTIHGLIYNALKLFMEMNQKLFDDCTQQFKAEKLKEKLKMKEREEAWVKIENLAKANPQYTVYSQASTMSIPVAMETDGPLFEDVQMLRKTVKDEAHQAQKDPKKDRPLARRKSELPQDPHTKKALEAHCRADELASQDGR
inactive: nilotinib 0.016 | [1] 0.003 | dasatinib -0.053 | [2] 0.022 | [3] -0.005 | quisinostat 0.016 | tipifarnib 0.074 | [4] 0.032 | [5] 0.059 | [6] -0.019

PRKACA (UniProt P17612)
active: [1] 0.638 | [4] 0.637
inactive: nilotinib -0.055 | dasatinib 0.07 | [2] 0.068 | [3] 0.049 | quisinostat 0.097 | tipifarnib -0.083 | [5] 0.273 | [6] -0.038

PDXK (UniProt O00764)
inactive: nilotinib 0.123 | [1] -0.031 | dasatinib 0.005 | [2] 0.055 | [3] -0.003 | quisinostat -0.03 | tipifarnib 0.012 | [4] -0.008 | [5] -0.008 | [6] -0.023

PHGDH (UniProt O43175)
UniProt O43175, sequence (O43175 whole entry, looked up): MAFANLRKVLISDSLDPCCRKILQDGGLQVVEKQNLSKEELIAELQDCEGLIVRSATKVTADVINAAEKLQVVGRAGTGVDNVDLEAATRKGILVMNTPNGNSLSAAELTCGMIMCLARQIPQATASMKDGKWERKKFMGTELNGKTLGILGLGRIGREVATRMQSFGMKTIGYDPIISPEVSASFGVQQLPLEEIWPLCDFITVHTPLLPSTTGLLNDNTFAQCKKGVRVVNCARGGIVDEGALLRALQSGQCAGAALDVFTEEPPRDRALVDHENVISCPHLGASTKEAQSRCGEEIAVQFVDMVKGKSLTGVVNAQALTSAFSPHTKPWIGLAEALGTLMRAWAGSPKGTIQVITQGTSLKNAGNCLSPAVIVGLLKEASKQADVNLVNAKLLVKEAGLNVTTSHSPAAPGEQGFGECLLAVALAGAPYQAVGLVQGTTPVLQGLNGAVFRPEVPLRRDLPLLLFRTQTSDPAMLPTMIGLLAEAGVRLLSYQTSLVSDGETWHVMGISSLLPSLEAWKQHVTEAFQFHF
inactive: nilotinib 0.013 | [1] -0.025 | dasatinib -0.077 | [2] 0.005 | [3] 0.021 | quisinostat -0.032 | tipifarnib 0.018 | [4] -0.032 | [5] 0.006 | [6] 0.054

POLR2M (UniProt P0CAP2)
UniProt P0CAP2, sequence (P0CAP2 whole entry, looked up): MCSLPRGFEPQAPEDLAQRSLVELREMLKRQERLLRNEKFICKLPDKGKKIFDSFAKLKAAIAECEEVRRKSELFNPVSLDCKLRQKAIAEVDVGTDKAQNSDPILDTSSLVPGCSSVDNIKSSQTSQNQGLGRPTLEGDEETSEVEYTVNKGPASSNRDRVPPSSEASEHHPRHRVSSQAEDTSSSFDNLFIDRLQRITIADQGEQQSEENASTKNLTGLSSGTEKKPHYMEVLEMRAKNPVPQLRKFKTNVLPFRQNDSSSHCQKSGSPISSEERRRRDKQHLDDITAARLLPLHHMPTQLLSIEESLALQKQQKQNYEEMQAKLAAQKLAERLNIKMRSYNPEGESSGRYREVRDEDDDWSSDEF
inactive: nilotinib -0.033 | [1] -0.014 | dasatinib -0.032 | [2] 0.012 | [3] -0.056 | quisinostat -0.015 | tipifarnib 0.007 | [4] 0.012 | [5] 0.002 | [6] 0.014

POLB (UniProt P06746)
inactive: nilotinib 0.035 | [1] -0.013 | dasatinib 0 | [2] -0.026 | [3] 0.008 | quisinostat -0.028 | tipifarnib 0.002 | [4] 0.022 | [5] 0.012 | [6] -0.053

PUM1 isoform 3 (UniProt Q14671)
UniProt Q14671, sequence (Q14671 whole entry, looked up): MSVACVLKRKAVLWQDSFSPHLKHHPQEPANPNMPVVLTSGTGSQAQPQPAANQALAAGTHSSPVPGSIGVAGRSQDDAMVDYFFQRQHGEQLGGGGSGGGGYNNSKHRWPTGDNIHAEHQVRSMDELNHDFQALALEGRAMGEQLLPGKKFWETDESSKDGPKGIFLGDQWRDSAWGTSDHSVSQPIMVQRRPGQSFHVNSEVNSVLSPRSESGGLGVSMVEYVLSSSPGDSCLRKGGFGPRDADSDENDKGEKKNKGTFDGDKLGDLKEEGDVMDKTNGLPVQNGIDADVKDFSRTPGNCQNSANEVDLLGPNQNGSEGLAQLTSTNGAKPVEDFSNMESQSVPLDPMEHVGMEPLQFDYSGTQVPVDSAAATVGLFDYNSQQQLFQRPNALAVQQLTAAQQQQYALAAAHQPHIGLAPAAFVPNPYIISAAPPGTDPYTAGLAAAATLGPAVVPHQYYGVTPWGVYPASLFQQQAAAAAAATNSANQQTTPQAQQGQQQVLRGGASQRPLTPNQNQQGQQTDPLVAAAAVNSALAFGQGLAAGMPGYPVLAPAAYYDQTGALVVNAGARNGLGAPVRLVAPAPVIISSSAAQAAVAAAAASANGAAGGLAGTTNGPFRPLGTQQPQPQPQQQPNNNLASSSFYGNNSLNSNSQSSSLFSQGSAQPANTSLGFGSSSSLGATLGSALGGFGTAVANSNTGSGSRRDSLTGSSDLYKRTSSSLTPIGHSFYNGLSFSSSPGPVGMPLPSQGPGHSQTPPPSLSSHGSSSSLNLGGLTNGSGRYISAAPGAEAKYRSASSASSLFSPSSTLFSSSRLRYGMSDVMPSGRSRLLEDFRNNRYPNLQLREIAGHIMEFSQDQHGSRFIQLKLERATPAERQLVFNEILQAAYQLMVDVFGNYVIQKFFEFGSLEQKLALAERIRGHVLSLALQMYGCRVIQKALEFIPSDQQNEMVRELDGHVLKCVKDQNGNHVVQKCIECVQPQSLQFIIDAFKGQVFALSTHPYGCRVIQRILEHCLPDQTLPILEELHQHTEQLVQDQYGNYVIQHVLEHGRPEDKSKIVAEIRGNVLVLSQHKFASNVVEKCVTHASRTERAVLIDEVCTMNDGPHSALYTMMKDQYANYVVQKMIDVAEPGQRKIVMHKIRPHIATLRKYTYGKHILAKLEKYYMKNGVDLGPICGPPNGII
inactive: nilotinib -0.072 | [1] -0.012 | dasatinib -0.027 | [2] 0.03 | [3] 0.016 | quisinostat 0.01 | tipifarnib -0.057 | [4] 0.004 | [5] -0.021 | [6] 0.028

PHKG1 isoform 2 (UniProt Q16816)
inactive: nilotinib -0.049 | dasatinib -0.124 | [2] -0.204 | [3] -0.021 | quisinostat -0.151 | tipifarnib -0.007 | [5] 0.043 | [6] -0.181
active: [1] 1.01 | [4] 1.31

PTGS1 isoform 6 (UniProt P23219)
inactive: nilotinib 0.021 | [1] 0.058 | dasatinib 0.034 | [2] 0.043 | [3] 0.053 | quisinostat -0.04 | tipifarnib -0.039 | [4] 0.022 | [5] -0.008 | [6] 0.001
